Screening results: PubChem BioAssay, National Center for Advancing Translational Sciences (NCATS)
LmPK inh = LmPK (Leishmania mexicana) enzyme inhibition; purified LmPK, Kinase-Glo ATP luminescence, 1 h; 290,000 compounds, 0.37% hits; Potency, µM (doses to about 57.5 µM), for inactives: at the top dose activity change, negative = inhibition, actives largely listed as inhibitors; further: potency means the concentration at half of the fitted maximal effect; on the % scale 0 is the no-effect control and ±100 the full control effect
Target sequence (Q27686 whole entry, looked up): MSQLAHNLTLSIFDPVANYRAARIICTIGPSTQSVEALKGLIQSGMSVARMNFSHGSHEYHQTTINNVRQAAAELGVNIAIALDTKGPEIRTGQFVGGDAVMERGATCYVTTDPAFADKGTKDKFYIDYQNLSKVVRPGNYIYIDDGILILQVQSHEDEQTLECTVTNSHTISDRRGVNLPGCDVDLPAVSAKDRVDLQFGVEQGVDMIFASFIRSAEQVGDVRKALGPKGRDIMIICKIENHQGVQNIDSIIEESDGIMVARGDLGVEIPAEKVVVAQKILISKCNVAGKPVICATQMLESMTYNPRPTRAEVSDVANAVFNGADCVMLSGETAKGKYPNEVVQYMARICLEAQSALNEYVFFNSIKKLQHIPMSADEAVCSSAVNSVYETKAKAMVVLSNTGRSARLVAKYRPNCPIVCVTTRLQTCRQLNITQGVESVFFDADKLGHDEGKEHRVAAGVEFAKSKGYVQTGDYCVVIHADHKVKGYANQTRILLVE
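Purified LmPK (0.1 nM) with 0.5 mM PEP and 0.1 mM ADP in imidazole buffer pH 7.2 with MgCl2/KCl, 1 h at room temperature. ATP formed was read by luciferase luminescence and normalized to no-enzyme and uninhibited controls.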
TbPYK inhibitor = T. brucei pyruvate kinase inhibition; Q57TT1; TbPYK enzyme, Kinase-Glo Plus ATP luminescence, 45 min; Potency, µM (highest dose often 76.8 µM), for inactives: at the highest dose activity, negative = inhibition, most hits filed as inhibitors; 410,000 compounds, 0.12% hits; further: potency means the concentration at half of the fitted maximal effect; on the % scale 0 is the no-effect control and ±100 the full control effect; nearly all actives have a fitted effect of over 50% in size
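TbPYK + substrate in 50 mM TEA pH 7.2, 100 mM KCl, 10 mM MgCl2, 0.05% BSA, 0.01% Tween-20; cpd pinned; ADP 130 uM final; 45 min RT; Kinase-Glo Plus 10 min; luminescence endpoint.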
CHX counter = counter-screen hit for Shiga toxin inhibitors, cycloheximide | 300,000 compounds, 12% hits | cell reporter, cycloheximide protein synthesis inhibition counterscreen | max response, %; in the data active means max response mostly above about 13%, no sharp cut-off; inactive means mostly below about 14%; further: read at 38.3 µM for the half of the compounds with a filed dose; 0% is about no effect
FBPA Giardia inh = blocks Giardia fructose-bisphosphate aldolase activity; A8B2U2; purified Giardia FBPA; Potency, µM (highest dose often 59.6 µM), inactives show top-dose activity, negative = inhibition, actives largely listed as inhibitors; 290,000 compounds, 0.71% hits; further: potency means the concentration at half of the fitted maximal effect; on the % scale 0 is the no-effect control and ±100 the full control effect; nearly all actives have a fitted effect of over 55% in size
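Giardia FBPA (40 nM reagent) was preincubated 10 min at RT with compound (up to 57.5 uM final), then substrate plus GAPDH/TPI/NAD/arsenate coupling system with diaphorase/resazurin was added; resorufin fluorescence (525/598 nm) was read after 20 min.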
RE007 growth inh = less growth of the S. pombe RE007 Vpr strain; S. pombe RE007 Vpr strain, BacTiter-Glo ATP luminescence, 24 h; Potency, µM (highest dose often 92.2 µM), for inactives: at the top dose activity change, negative = less growth, usual class: inhibitors; 360,000 compounds, 0.21% hits; AID 651644; active means well fitted falling curve with a large enough effect; inconclusive means small, poorly fitted or top-dose-only effect; inactive means no such curve, though single readings can be large or run the other way; further: potency means the concentration at half of the fitted maximal effect; on the % scale 0 is the no-effect control and ±100 the full control effect; nearly all actives have a fitted effect of over 50% in size
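Fission yeast RE007 carrying one integrated HIV-1 vpr copy, seeded at OD 0.01 in PMG+AL medium with 23 nL pinned compound. Grown 24 h at 30 degrees; viability read by BacTiter-Glo luminescence after 5 min.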
Shiga toxin inh = Shiga toxin inhibition; AID 2315; Vero cells, Shiga toxin protein synthesis inhibition reporter; inhibition, % at 38.7 µM; 290,000 compounds, 9.2% hits; in the data active means inhibition mostly above about 28%, no sharp cut-off; inactive means mostly below about 43%; further: 0% is about no effect
An asterisk follows results filed as active; u = inconclusive; x = not tested or not shown; + = active, no number; [ ] = remark or other dose. The full list was thinned out, with hits kept by preference. Unless noted, the call rests on the fitted dose curve; in most records, active means well fitted curve in the direction sought with a large enough effect; inconclusive means small, poorly fitted or top-dose-only effect, or another doubt; inactive means no such curve, though single readings can be large; an effect the other way counts as inactive or inconclusive.

SMILES | LmPK inh | TbPYK inhibitor | CHX counter | FBPA Giardia inh | RE007 growth inh | Shiga toxin inh
O=C(CN1C(=O)C2CC=CCC2C1=O)Nc1ccc(S(=O)(=O)Nc2nccs2)cc1 (configuration not stated) | -0.1% | -2.4% | -0.8 | 6.6% | 8.2% | -6.8
CCOC(=O)CN(C)C(=O)C1CC(CO[Si](C)(C)C(C)(C)C)=CN1C(=O)OC(C)(C)C (configuration not stated) | x | x | 7.4 | -1.4% | x | 3.5
O=C(COc1ccc(Cc2ccccc2)cc1)c1ccc(F)cc1 | -4.8% | -2.1% | 34.8* | 2.2% | -13.4% | -17.0
CCOC(=O)/C=C1\Nc2ccccc2SC1=O | 3.9% | -18.8% | 3.4 | 4.4% | 1.6% | -13.4
O=C(CCc1nnc(COc2ccccc2)o1)NCc1ccccc1C(F)(F)F | 0.3% | -8.5% | 16.7* | -3.2% | 6.7% | 48.1
C/C(N)=C(/C#N)C(=O)COC(=O)c1cc2c(s1)CCCC2 | 13.3% | -15.6% | 34.7* | 0.2% | 6.5% | 60.1*
CC(C)COc1ccc(C(=O)NCc2ccco2)cc1 | -0.8% | -4.8% | 14.1* | 0.0% | 10.5% | 35.8*
CS(=O)(=O)N1N=C(c2cccs2)CC1c1ccccc1 (configuration not stated) | -3.7% | 1.1% | 12.9* | -0.3% | -3.5% | 9.7
COc1ccc(-n2cnc3cc(C(=O)NCCC4=CCCCC4)ccc32)cc1 | x | -5.5% | x | x | x | x
COc1ccc(CN2CCN(c3nc4ccccc4s3)CC2)cc1 | -4.8% | -1.5% | 15.7 | 0.4% | 11.2% | 20.7
O=C(NC(=S)Nc1cc([N+](=O)[O-])ccc1Cl)c1ccccc1 | 5.5% | -2.9% | 41.2* | u | -2.6% | 62.3*
CCOC(=O)c1sc(NC(=O)Nc2ccccc2F)nc1C | -5.8% | -0.7% | 86.4* | 4.3% | -1.6% | 75.4*
Cc1cccc(C)c1NC(=S)N(C)CCc1ccccn1 | -3.8% | -9.0% | -3.0 | -10.1% | -12.4% | -7.0
COC(=O)c1ccc2c(c1)N(CC(=O)Nc1cccc(Cl)c1C)C(=O)c1ccccc1S2 | x | -1.3% | x | x | x | x
Cc1nc2ccccn2c1C(=O)NCc1ccc2c(c1)OCO2 | 0.7% | -3.3% | 10.8 | 1.6% | 4.9% | 35.6
CN(C)c1ccc(NC(=O)C2C3C=CC(C3)C2C(=O)O)cc1 (configuration not stated) | 3.4% | -16.9% | 19.7* | -3.7% | -18.5% | 66.4*
CCc1ccc(-c2csc(-c3c[nH]c4ccccc34)n2)cc1 | -2.7% | -10.7% | 61.8* | -7.9% | -21.6% | 38.4*
COc1cc(C(=O)Nc2ccc3c(c2)OCCO3)ccc1OC(C)C | -6.6% | -0.9% | 44.3* | 5.1% | 31.5% | +
CCc1nc(NC(=O)c2sc(C)nc2C)sc1C(=O)OC | -5.6% | u | 8.3 | -7.8% | -18.4% | 25.7
CCN(CCCNC(=O)c1nn(-c2ccc(OC)c(Cl)c2)c(=O)c2c1c1ccccc1n2C)c1ccccc1 | x | 1.9% | x | x | x | x
Nc1nc(CSc2ccc(Cl)cc2)nc(N2CCCCC2)n1 | 1.5% | 2.9% | 13.0 | -5.3% | -2.7% | 36.5
O=C(O)c1cccc(NC(=S)NC(NC(=O)c2ccccc2[N+](=O)[O-])C(Cl)(Cl)Cl)c1 (configuration not stated) | 7.0% | -17.8% | 7.4 | 8.9% | 11.3% | 22.2
CCCS(=O)(=O)N1CCCC(c2nc(-c3cccc(OC)c3)no2)C1 (configuration not stated) | 3.2% | -3.4% | 17.8* | -0.6% | 0.4% | 44.7
CCCCC(=O)Nc1ccccc1C(=O)OCC(=O)c1ccc2c(c1)OCCO2 | -9.7% | -7.3% | 38.3* | 0.3% | 9.3% | +
Cc1cc(NC(=O)c2ccc(Cl)cc2)no1 | -0.6% | -1.1% | 31.9* | 0.8% | -1.1% | 58.9*
Cc1cc(C(=O)Nc2ccc(F)cc2C)cs1 | -5.7% | 4.2% | -4.1 | x | -13.2% | 30.6
CN1C(=O)/C(=C\c2ccc(N3CCCCC3)o2)C(=O)NC1=S | -18.4% | -7.1% | 27.4* | -3.9% | -13.8% | 38.5*
CSCCCNC(=O)c1ccc(OC2CCN(CCc3ccccc3)CC2)cc1 | 7.0% | 5.4% | 30.8* | 2.0% | 7.6% | 93.5*
Cc1ccc(C)c(OCc2ccc(C(=O)Nc3ccc([N+](=O)[O-])cn3)o2)c1 | x | 0.0% | x | x | -2.6% | x
Cc1ccc(Nc2nc(N)c([N+](=O)[O-])c(NCCO)n2)cc1C | -2.8% | 3.4% | 27.3* | -7.2% | 12.5% | 61.8
